Screens: PubChem, several laboratories
Most compounds without a hit are left out; they make up all but 4.5% or so of the library.
GDH-TPI counter – GDH-TPI coupling enzyme inhibitors, primary screen, artefact control for M. tuberculosis FBA inhibitor project, biochemical, absorbance, full deck. GDH-TPI coupled enzyme counterscreen, NADH absorbance. inhibition, % at 4.8 µM. 1.2% of 360,000 active. AID 588335, 2011; in the data active = inhibition above about 30%
PrPC surface inh – inhibitors of human cell surface prion protein PrPC, primary screen, cell-based, TR-FRET. inhibition, % at 13.8 µM. AID 720596, 2013. Major prion protein (Homo sapiens), P04156. 0.43% of 370,000 active. TR-FRET read-out; in the data active = inhibition above about 24%
PfHsp40 rescue – rescue of yeast from PfHsp40 toxicity, primary screen, S. cerevisiae, ATP luminescence; S. cerevisiae expressing PfHsp40, growth rescue; growth rescue, % at 12.5 µM; 0.68% of 340,000 active; AID 504582, 2011; in the data active = growth rescue above about 28%, passing the limit was not always enough;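 also: yeast W303a lacking pdr1 and pdr3 grown in galactose medium; growth measured after three days at 30 °C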
BJeLR viability – MLPCN primary cell-based screen for lethality selective to Ras in HRASV12 cells | BJeLR (HRASV12) viability, CellTiter-Glo ATP luminescence, 48 h | inhibition, % (no concentration beside the values) | 0.17% of 300,000 active | AID 1554, 2009; in the data active = inhibition above about 50%
PrP 5UTR inh – inhibition of PrP 5' UTR reporter expression; cell-based PrP 5' UTR mRNA reporter, plate reader; inhibition, % (no concentration beside the values); 0.35% of 340,000 active; AID 488862, 2010; in the data active = inhibition above about 52%
FBA Mtb inh – Mtb FBA enzyme inhibitors, primary screen, biochemical, fluorescence, strain H37Rv; inhibition, % at 1 µM; purified M. tuberculosis FBA, fluorescence read-out; 2.3% of 360,000 active; in the data active = inhibition above about 27%
Target sequence (P9WQA3 whole entry, looked up): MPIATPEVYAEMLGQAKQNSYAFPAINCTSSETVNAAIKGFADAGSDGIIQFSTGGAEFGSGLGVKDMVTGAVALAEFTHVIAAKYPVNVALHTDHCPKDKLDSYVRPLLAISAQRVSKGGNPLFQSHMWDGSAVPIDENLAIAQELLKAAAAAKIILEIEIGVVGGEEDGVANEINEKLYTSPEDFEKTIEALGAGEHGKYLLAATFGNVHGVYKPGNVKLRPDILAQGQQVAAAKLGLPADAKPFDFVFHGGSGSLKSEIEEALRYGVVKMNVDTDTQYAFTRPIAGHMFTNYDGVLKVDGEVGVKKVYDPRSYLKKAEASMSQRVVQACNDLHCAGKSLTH
Hits are given with their value.

For C=CCNC(=O)CSc1nc2sc3c(c2c(=O)n1CCCOC)CCC3 the results were GDH-TPI counter 35, PrPC surface inh inactive, PfHsp40 rescue inactive, BJeLR viability inactive, PrP 5UTR inh inactive and FBA Mtb inh inactive.
`COc1ccc(NC(=O)NC2CCN(S(=O)(=O)c3ccc(F)cc3)CC2)cc1OC` gave PrPC surface inh inactive.
Screening Cc1ccc(C)c(Cn2nnc(C(=O)Nc3ccc4c(c3)OCCO4)c2N)c1 returned GDH-TPI counter inactive, PrPC surface inh inactive, PfHsp40 rescue inactive, BJeLR viability inactive, PrP 5UTR inh inactive and FBA Mtb inh inactive.
For O=C(NCCc1ccccc1)OCc1cn(Cc2cccc(F)c2F)nn1 the results were PrPC surface inh inactive.
Screening CCc1ccc(/C=C2\Oc3c(ccc(O)c3CN3CCN(CCO)CC3)C2=O)cc1 returned GDH-TPI counter 35, PrPC surface inh inactive, PfHsp40 rescue inactive, BJeLR viability inactive, PrP 5UTR inh inactive and FBA Mtb inh inactive.
For COc1ccc(/C=C/C(=O)N(c2ccccn2)C2CCCCC2)cc1OC the results were GDH-TPI counter 83, PrPC surface inh inactive, PfHsp40 rescue inactive, BJeLR viability inactive, PrP 5UTR inh inactive and FBA Mtb inh inactive.
For O=C(Nc1cccc(C(F)(F)F)c1)O[C@@H]1CC[C@@]23CCCN2C(=O)CCC[C@H]3C1 the results were PrPC surface inh inactive.
Screening COCCCn1c(-c2ccc(Cl)cc2)n[nH]c1=S returned GDH-TPI counter inactive, PrPC surface inh inactive, PfHsp40 rescue inactive, BJeLR viability inactive, PrP 5UTR inh inactive and FBA Mtb inh 28.
Screening CC(=C/c1ccccc1)/C=C1/SC(N2CCOCC2)=NC1=O returned GDH-TPI counter 32, PrPC surface inh inactive, PfHsp40 rescue inactive, BJeLR viability inactive, PrP 5UTR inh inactive and FBA Mtb inh inactive.
`CCOC(=O)/C(=C/c1ccc(OC(=O)c2ccccc2)cc1)C(C)=O` gave GDH-TPI counter inactive, PrPC surface inh inactive, PfHsp40 rescue 311.8, BJeLR viability inactive, PrP 5UTR inh inactive and FBA Mtb inh inactive.
`CC(=O)c1ccc(N2CCN(S(=O)(=O)c3c(C(=O)N4CCCCC4)c(C)n(C)c3C)CC2)cc1` gave GDH-TPI counter inactive, PrPC surface inh inactive, PfHsp40 rescue inactive, BJeLR viability inactive, PrP 5UTR inh inactive and FBA Mtb inh inactive.
`CC(C)OC(=O)c1cc(C(=O)c2cc(Cl)ccc2O)coc1=N` gave GDH-TPI counter inactive, PrPC surface inh inactive, PfHsp40 rescue inactive, BJeLR viability inactive, PrP 5UTR inh inactive and FBA Mtb inh inactive.
For CC(=O)N1CCN(c2ccnc3cc(Cl)ccc23)CC1 the results were GDH-TPI counter inactive, PrPC surface inh inactive, PfHsp40 rescue inactive, BJeLR viability inactive, PrP 5UTR inh inactive and FBA Mtb inh inactive.
For Cc1onc(-c2ccccc2)c1C(=O)NC(=S)NNC(=O)c1ccc(O)cc1O the results were GDH-TPI counter inactive, PrPC surface inh inactive, PfHsp40 rescue 247.8, BJeLR viability inactive, PrP 5UTR inh inactive and FBA Mtb inh inactive.
For COc1ccc(/C=C/C(=O)NCC(c2ccc(F)cc2)N2CCOCC2)cc1OC (stereo unspecified) the results were GDH-TPI counter 35, PrPC surface inh inactive, PfHsp40 rescue inactive, BJeLR viability inactive, PrP 5UTR inh inactive and FBA Mtb inh inactive.
Screening Cc1ccc(/C=C2/SC(=S)N(CCC(=O)N3CCN(C)CC3)C2=O)cc1 returned GDH-TPI counter inactive, PrPC surface inh inactive, PfHsp40 rescue inactive, BJeLR viability inactive, PrP 5UTR inh inactive and FBA Mtb inh inactive.
For O=C(c1nc2nc(-c3cccs3)cc(C(F)(F)F)n2n1)N1CCN(Cc2ccccc2)CC1 the results were GDH-TPI counter inactive, PrPC surface inh inactive, PfHsp40 rescue inconclusive, BJeLR viability inactive, PrP 5UTR inh inactive and FBA Mtb inh 144.8.
Cc1ccccc1CN1CCCCC(NC(=O)c2ccccc2F)C1=O (stereo unspecified) was read as PrPC surface inh inactive.
For CC(CC(=O)Nc1ccc2c(c1)c(=O)n(C)n2Cc1ccc(F)cc1)C(F)(F)F (stereo unspecified) the results were GDH-TPI counter inactive, PrPC surface inh inactive and FBA Mtb inh 148.
C1CCN(c2nc3nonc3nc2NCC2CCOCC2)CC1 was read as GDH-TPI counter 52.0, PfHsp40 rescue inactive, BJeLR viability inactive, PrP 5UTR inh inactive and FBA Mtb inh inactive.
`CCOC(=O)c1cnc2cc(C)ccn2c1=O` gave GDH-TPI counter 31.4, PrPC surface inh inactive, PfHsp40 rescue inactive, BJeLR viability inactive, PrP 5UTR inh inactive and FBA Mtb inh 124.4.
